Bioassay records deposited in PubChem by National Center for Advancing Translational Sciences (NCATS).
Only some compounds are listed: those with a hit (about 3.6% of all), similar ones and a draw of the others.
HepG2 viability: qHTS for Inhibitors of TGF-b: Cytotox Counterscreen. HepG2 CAGA-GFP viability, ATP luminescence, 18 h. Potency, µM (doses to about 46.1 µM), inactives show at the highest dose activity change, negative = cytotoxicity, usual class: cytotoxic. 410,000 compounds, 0.76% hits. AID 588856, 2011
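CellTiter-Glo luminescence gave cytotoxicity after 18 hours at 37 degrees C. The cells were HepG2 CAGA-GFP in 1% FBS DMEM, stimulated with 500 pg/mL TGF-beta after compound addition. %Activity was normalised to no-cell wells (complete cell-killing) and DMSO (no toxicity), and curves were fitted and classified.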
A549 viability: Nrf2 qHTS screen for inhibitors: counterscreen for cytotoxicity; A549 ARE-Fluc cells, CellTiter-Fluor viability, 18-24 h; Potency, µM (top dose mostly 46 µM), for inactives: top-dose activity change, negative = cytotoxicity, usual class: inhibitors; 390,000 compounds, 0.16% hits; AID 504648, 2011; further: on the % scale 0 is the no-effect control and ±100 the full control effect
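A549 ARE-Fluc cells in 5% FBS OPTI-MEM, 5000 cells/well, rested 2 h then exposed to compounds in concentration-response for 18-24 h at 37 °C. Viability by CellTiter-Fluor fluorescence (Ex 405/Em 525) after 30 min; luciferase luminescence (BugLite, 15 min, RT) read afterwards.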
Nrf2 ARE act: qHTS of Nrf2 Activators. AREc32 ARE-luciferase reporter (MCF7-derived line), luminescence, 24 h. Potency, µM (series often up to 46.1 µM), inactives show top-dose activation, actives largely listed as activators. 410,000 compounds, 0.31% hits. AID 624171, 2012; further: % of control where 0% means no effect; nearly all actives have a fitted effect of over 65% in size
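Steps: seed AREc32_Fluc cells (1000/well, 5% FBS OPTI-MEM); incubate overnight at 37 deg C; add 23 nL compound; incubate 24 hr; add Steady-Glo; hold 30 min RT; read luminescence.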
Nrf2 inh: Nrf2 qHTS screen for inhibitors; A549 ARE-Fluc reporter, luciferase luminescence, 18-24 h; 360,000 compounds, 2.1% hits; AID 504444, 2011; Potency, µM (highest dose often 46 µM), for inactives: at the top dose activity change, negative = inhibition, actives largely listed as inhibitors; further: on the % scale 0 is the no-effect control and ±100 the full control effect; nearly all actives have a fitted effect of over 60% in size
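Concentration-response testing used A549 ARE_Fluc cells at 5000 cells/well. Following an 18-24 h compound incubation, viability was read by fluorescence (Ex 405/Em 525) and luciferase output by luminescence.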
TGFb SMAD3 inh: qHTS for Inhibitors of TGF-b; HepG2 CAGA-GFP TGF-b/SMAD3 reporter, GFP fluorescence, 18 h; TGF-beta stimulated, 500 pg/mL final; Potency, µM (series often up to 46.1 µM), inactives show at the highest dose activity, negative = inhibition, usual class: inhibitors; 410,000 compounds, 1.2% hits; further: on the % scale 0 is the no-effect control and ±100 the full control effect; nearly all actives have a fitted effect of over 65% in size
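HEPG2 CAGA-GFP reporter cells (1000/well, DMEM with 1% FBS) received compounds, then recombinant TGF-beta at 500 pg/mL final for 18 hours at 37 degrees C. Per-cell GFP summed per well was normalised to unstimulated and stimulated DMSO controls before curve fitting.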
The depositor's hits bear a star; ? = inconclusive; nt = no result given; [ ] = dose if it differs, or a comment. The call rests on the fitted dose curve; in most records, active means well fitted curve in the direction sought with a large enough effect; inconclusive means small, poorly fitted or top-dose-only effect, or another doubt; inactive means no such curve, though single readings can be large; an effect the other way counts as inactive or inconclusive. Potency means the concentration at half of the fitted maximal effect.

SMILES	HepG2 viability	A549 viability	Nrf2 ARE act	Nrf2 inh	TGFb SMAD3 inh
COc1ccc(Br)cc1CC1C(=O)Nc2ccccc21 (configuration not stated)	-61.3%	2.2%	4.1%	7.31µM*	-17.5%
O=C(Nc1nc(-c2cccs2)cs1)c1ccco1	-40.5%	6.3%	12.6µM*	?	-21.7%
CC(=O)c1cccc(NS(=O)(=O)c2ccc(N/C=C\C(=O)c3ccc(F)cc3)cc2)c1	-18.3%	?	4.6%	25.9µM*	?
Clc1ccc(C=Cc2ccccn2)cc1	-11.6%	2.9%	8.91µM*	?	0.1%
CCN(Cc1ccccc1)C(=O)Cn1c(=O)n(Cc2ccccc2)c(=O)c2c1c1cc(OC)ccc1n2C	-10.3%	-7.9%	-0.3%	-0.6%[9.27 µM]	0.9%
O=C1C=CC2(O[C@H](c3ccccc3)[C@@H](c3ccccc3)O2)[C@H](Sc2ccccc2O)C1	-103.4%	-29.8%	-3.4%	?	2.82µM*
CCCCCn1c(NCc2ccccc2OC)nc2ccccc21	-43.4%	?	7.3%	?	15.8µM*
CC(C)COc1ccc(C(=O)Nc2ccc(NC(=O)c3ccco3)c(Cl)c2)cc1	-35.7%	?	0.5%	16.4µM*	-28.1%
c1ccc(-c2nnnn2CCOCCn2nnnc2-c2ccccc2)cc1	-16.4%	-10.2%	0.0%	2.4%	-19.7%
Cc1c(C(=O)OCC2CCCCC2)[nH]c2c1C(=O)CC(c1ccc(Cl)cc1)C2 (configuration not stated)	4.3%	0.1%	-1.2%	11.6%	-11.4%
Cc1ccc(S(=O)(=O)Nc2ccc(-n3c(C)nc4ccccc4c3=O)cc2)cc1	-4.1%	0.3%	-0.7%	18.4µM*	0.0%
Cc1nc(NC2=NCN(CCCN3CCOCC3)CN2)nc2c(C)cccc12	-25.1%	-9.2%	19.2%	8.9%	15.8µM*
CC1CCCN(CCCNC(=O)c2ccc3c(c2)N(Cc2ccc(Cl)cc2)C(=O)c2ccccc2S3(=O)=O)C1 (configuration not stated)	20µM*	-16.4%	8.4%	?	?
COc1cccc(CN2CCCC(CNC(=O)c3ccc(F)cc3)C2)c1OC (configuration not stated)	-1.7%	6.5%	0.3%	0.0%	14.1%
O=C1CC(c2cccnc2)c2cc3c(cc2N1)OCO3 (configuration not stated)	-3.7%	0.5%	0.1%	-5.5%	-1.6%
CCOc1cc(/C=C2\SC(=N)N(c3nccs3)C2=O)ccc1OCCN1CCOCC1	-24.5%	20.6µM*	0.3%[9.22 µM]	18.4µM*	0.0%
O=C(/C=C/c1ccccc1Cl)c1ccc(O)cc1	-29.0%	10.0%	?	1.3%	?
C[C@@H]1CN([C@H](C)CO)C(=O)c2cccc(NC(=O)NC3CCCCC3)c2O[C@@H]1CN(C)C(=O)Nc1ccc(C(F)(F)F)cc1	17.8µM*	?	-3.7%	?	?
O=C(NCCC1=CCCCC1)C1CC(=O)N(C2CCCCC2)C1 (configuration not stated)	4.5%	18.2%	-0.1%	7.7%	2.82µM*
Cc1c(C(=O)O)oc2ccc(S(=O)(=O)NC3CCCCCCC3)cc12	-1.3%	0.4%	-0.8%	1.6%	-0.1%
O=C(NCc1cccc(Cl)c1)c1cc(COc2ccc3ncccc3c2)on1	-21.3%	-26.1%	4.4%	10.3µM*	?
C=C(c1ccccc1)c1ccc(N(C)C)cc1	-3.3%	-3.4%	2.5%	16.4µM*	-0.9%
CC1CCCCN1S(=O)(=O)c1ccc(C(=O)Nc2nnc(-c3ccncc3)o2)cc1 (configuration not stated)	-31.1%	-5.6%	-0.1%	?	?
COc1ccc(NC(=O)c2ccc3c(=O)n(-c4ccc(OC)cc4OC)c(=S)[nH]c3c2)c(OC)c1	-33.0%	-10.1%	0.3%	25.9µM*	-0.1%
N#C/C(=N/Nc1ccc([N+](=O)[O-])cc1)C(=N)N1CCCCC1	-9.3%	?	2.2%	?	-20.0%
O=S(=O)(NCCc1csc(-c2ccc(F)cc2)n1)c1ccc(Cl)cc1	-24.3%	-4.3%	5.5%	nt	?
